Laboratory results taken from the supplement of paper PMC9694430.
Where a name gives a salt, the structure may show the parent alone.

Key:
Test in all cases: thermal shift delta Tm vs DMSO control; higher = stronger stabilization (binding)
Settings in all cases: 12.5 µM; protein concentration 2 µM
LOC_OS04G57630-cb004 = system: LOC_OS04G57630-cb004
Procedure, shortened: (§1)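 Heating from 25°C to 95°C at 0.05°C/s, fluorescence was recorded for 19.5 μl wells of 2 μM E. coli-expressed, purified rice kinase domain in 100 mM potassium phosphate pH 7.5, 150 mM NaCl, 10% glycerol and 5 × SYPRO Orange with compound in DMSO. Boltzmann fits gave melting temperatures for this differential scanning fluorimetry assay. The shift reported is the mean of three replicates against the DMSO-only protein.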

LOC_OS05G07850-cb002 = system: LOC_OS05G07850-cb002
Procedure, shortened: as §1

LOC_OS05G16824-cb004 = system: LOC_OS05G16824-cb004
Procedure, shortened: as §1

LOC_OS05G28520-cb001 = system: LOC_OS05G28520-cb001
Procedure, shortened: as §1

LOC_OS05G30820-cb001 = system: LOC_OS05G30820-cb001
Procedure, shortened: as §1

LOC_OS05G43570-cb004 = system: LOC_OS05G43570-cb004
Procedure, shortened: as §1

LOC_OS06G16330-cb003 = system: LOC_OS06G16330-cb003
Procedure, shortened: as §1

LOC_OS06G22820-cb001 = system: T1, LOC_OS06G22820-cb001
T1 sequence (whole entry): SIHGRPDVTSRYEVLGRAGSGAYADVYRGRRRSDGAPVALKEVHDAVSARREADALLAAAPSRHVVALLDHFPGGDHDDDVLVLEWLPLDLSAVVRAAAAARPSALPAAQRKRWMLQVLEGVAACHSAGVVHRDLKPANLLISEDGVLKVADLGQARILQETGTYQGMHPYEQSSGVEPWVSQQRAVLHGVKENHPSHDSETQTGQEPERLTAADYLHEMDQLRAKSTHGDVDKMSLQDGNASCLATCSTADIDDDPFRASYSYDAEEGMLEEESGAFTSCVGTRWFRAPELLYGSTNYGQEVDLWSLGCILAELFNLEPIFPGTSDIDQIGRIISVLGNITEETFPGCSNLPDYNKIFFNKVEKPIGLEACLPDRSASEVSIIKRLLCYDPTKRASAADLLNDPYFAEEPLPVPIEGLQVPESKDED
Procedure, shortened: as §1

LOC_OS07G06570-cb004 = system: LOC_OS07G06570-cb004
Procedure, shortened: as §1

LOC_OS07G07230-cb001 = system: LOC_OS07G07230-cb001
Procedure, shortened: as §1
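Also: purified Escherichia coli-expressed rice kinase domain construct.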

Sequence of LOC_OS06G16330-cb003 (as listed by the source): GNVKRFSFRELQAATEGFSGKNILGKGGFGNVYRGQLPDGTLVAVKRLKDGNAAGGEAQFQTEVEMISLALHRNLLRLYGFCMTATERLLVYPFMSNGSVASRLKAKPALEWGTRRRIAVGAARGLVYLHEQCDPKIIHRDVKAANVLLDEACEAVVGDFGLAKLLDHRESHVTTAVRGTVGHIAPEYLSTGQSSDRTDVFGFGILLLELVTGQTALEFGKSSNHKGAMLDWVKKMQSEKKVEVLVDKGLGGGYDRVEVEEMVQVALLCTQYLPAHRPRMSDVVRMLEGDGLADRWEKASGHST

Row | Structure (SMILES) | thermal shift delta Tm (LOC_OS04G57630-cb004) | thermal shift delta Tm (LOC_OS05G07850-cb002) | thermal shift delta Tm (LOC_OS05G16824-cb004) | thermal shift delta Tm (LOC_OS05G28520-cb001) | thermal shift delta Tm (LOC_OS05G30820-cb001) | thermal shift delta Tm (LOC_OS05G43570-cb004) | thermal shift delta Tm (LOC_OS06G16330-cb003) | thermal shift delta Tm (LOC_OS06G22820-cb001) | thermal shift delta Tm (LOC_OS07G06570-cb004) | thermal shift delta Tm (LOC_OS07G07230-cb001)
1 | Cc1nc(N)sc1-c1ccnc(Nc2ccc(N3CCOCC3)cc2)n1 | 2.53 °C | 13.4 °C | 8.12 °C | 0.36 °C | 0.56 °C | 0.98 °C | 6.87 °C | 0.66 °C | 0.8 °C | 0.42 °C
2 | C=CC(=O)Nc1cccc(Nc2nc(Nc3ccc(Oc4ccnc(C(=O)NC)c4)cc3)ncc2F)c1 | 1.31 °C | 11 °C | 6.27 °C | 0.89 °C | 0.57 °C | 0.22 °C | 6.48 °C | 0.38 °C | 0.89 °C | 1.49 °C
3 | COc1cc2ncnc(Nc3ccc(F)c(Cl)c3)c2cc1NC(=O)/C=C/CN1CCCCC1 | 0.99 °C | 0.3 °C | -1.53 °C | 1.09 °C | 0.67 °C | 1.72 °C | 0.01 °C | 1.31 °C | 1.37 °C | 0.21 °C
4 | Cn1cc(-c2ccc3c(c2)CCN3C(=O)Cc2cccc(C(F)(F)F)c2)c2c(N)ncnc21 | 1.69 °C | 6.67 °C | 1.91 °C | 0.55 °C | 0.78 °C | 0.46 °C | 2.76 °C | 0.97 °C | 0.97 °C | 4.19 °C
5 | COc1cc2c(c(OC)c1OC)-c1c(cc3c(c1OC)OCO3)CC(C)C(C)C2 (stereo not given) [Schisandrin B (Sch B)] | 0.17 °C | 1.23 °C | -1 °C | 0.63 °C | 0.52 °C | 0.14 °C | -0.39 °C | 0.43 °C | 1.21 °C | -0.17 °C
6 | CCn1c(-c2nonc2N)nc2c(C#CC(C)(C)O)ncc(OC[C@H]3CCCNC3)c21 | 0.06 °C | 0.29 °C | -1.28 °C | 0.27 °C | 0.49 °C | 1.47 °C | -0.37 °C | 0.88 °C | 0.7 °C | 0.32 °C
7 | Cc1c(Cn2c(C)nc3c(C(=O)O)cc(N4CCOCC4)cc32)cccc1C(F)(F)F | -0.06 °C | -0.15 °C | -2.15 °C | -0.07 °C | 0.36 °C | 0.33 °C | -0.16 °C | 0.35 °C | 1.32 °C | 0.5 °C
8 | COC(=O)Nc1ccc(-c2nc(N3CCOCC3)c3cnn(C4CCN(C(=O)OC)CC4)c3n2)cc1 | 0.06 °C | 0.49 °C | -0.54 °C | -0.26 °C | 0.57 °C | 0.65 °C | -0.2 °C | 0.4 °C | 0.99 °C | -0.41 °C
9 | CCCS(=O)(=O)Nc1ccc(F)c(C(=O)c2c[nH]c3ncc(-c4ccc(Cl)cc4)cc23)c1F [Vemurafenib (PLX4032, RG7204)] | 0.61 °C | 10.3 °C | -0.4 °C | 1.63 °C | 0.58 °C | 1.69 °C | 8.05 °C | 1.99 °C | 2.33 °C | 0.34 °C
10 | COc1cc2c(Nc3ccc(NC(=O)c4ccccc4)cc3)ncnc2cc1OCCCN1CCOCC1 | 1.89 °C | 5.62 °C | 1.9 °C | 1.02 °C | 0.36 °C | 0.4 °C | 1.97 °C | 0.94 °C | 0.77 °C | 0.42 °C
11 | Cc1ccc(-n2nc(C(C)(C)C)cc2NC(=O)Nc2ccc(OCCN3CCOCC3)c3ccccc23)cc1 [Doramapimod (BIRB 796)] | 1.36 °C | 1.84 °C | -1.73 °C | 0.26 °C | 0.82 °C | 0.41 °C | 0.15 °C | 0.9 °C | 0.71 °C | 0.5 °C
12 | Cn1c2ccccc2c2c3c(c4c5ccccc5n(CCC#N)c4c21)CNC3=O | 0.32 °C | 14.2 °C | 7.06 °C | 1.51 °C | 1.15 °C | 1.86 °C | 7.19 °C | 1.21 °C | -0.17 °C | 1.18 °C
13 | COc1ccc(-c2cc3c(C)nc(N)nc3n([C@H]3CC[C@H](OCCO)CC3)c2=O)cn1 | 0.78 °C | 0.06 °C | -1.05 °C | 0.57 °C | 0.75 °C | 0.65 °C | -0.03 °C | 0.69 °C | 1.04 °C | 0.01 °C
14 | Cc1ccc(Nc2cc(N[C@@H]3CCCC[C@@H]3N)nnc2C(N)=O)nc1C | -0.04 °C | 6.83 °C | 5.76 °C | 0.7 °C | 1.49 °C | 0.67 °C | 4.95 °C | 1.48 °C | 1.39 °C | 0.12 °C
15 | Cc1cc(O)c(-c2ccc([C@@H](C)CN)cc2)c2c1[nH]c(=O)c1sccc12 [OTS514 hydrochloride] | 0.19 °C | 5 °C | -0.88 °C | 0.49 °C | 0.55 °C | 0.45 °C | 1.74 °C | 0.65 °C | 1.65 °C | 0.6 °C
16 | COc1ccc(COc2cc3oc(=O)c4cc(C(C)O)ccc4c3cc2OC)cc1 (stereo not given) [Palomid 529 (P529)] | 0.55 °C | 0.39 °C | -3.05 °C | 0.84 °C | 0.78 °C | 0.66 °C | 0.23 °C | 0.68 °C | 0.97 °C | 0.03 °C
17 | FC(F)(F)c1ccc(CNc2ccc(Cc3c[nH]c4ncc(Cl)cc34)cn2)cn1 [Pexidartinib (PLX3397)] | 1.53 °C | 8.75 °C | 5.17 °C | 1.46 °C | 0.74 °C | 0.8 °C | 8.9 °C | 0.41 °C | 0.14 °C | -0.31 °C
18 | FC(F)(F)c1ccc(Nc2nc3ccc(Oc4ccnc(-c5ncc(C(F)(F)F)[nH]5)c4)cc3[nH]2)cc1 [Raf265 derivative] | 1.36 °C | 0.46 °C | 7.37 °C | 1.01 °C | 0.29 °C | 1.6 °C | 1.16 °C | 0.73 °C | 1.65 °C | 0.27 °C
19 | CCn1c(-c2nonc2N)nc2cnc(Oc3cccc(NC(=O)c4ccc(OCCN5CCOCC5)cc4)c3)cc21 | 0.7 °C | 1.97 °C | -1.49 °C | 1.05 °C | 0.73 °C | 0.77 °C | -0.54 °C | 0.79 °C | 0.87 °C | 0.15 °C
20 | Cc1cc(C(=O)NOCCO)c(Nc2ccc(I)cc2F)n(C)c1=O | 0.11 °C | 0.04 °C | -9.58 °C | -0.17 °C | 0.7 °C | 0.18 °C | -0.11 °C | 0.38 °C | 1.15 °C | 0.15 °C
